# An excerpt weighted towards active compounds, which were near 7.3% of everything screened.
# NPC1 promoter act = activators of NPC1 promoter | 320,000 compounds, 2.4% hits | Huh7 NPC1 promoter luciferase reporter, 24 h | Potency, µM (titrated, usually from 9.22 µM), for the others: at the highest dose activation, usual class: activators; note: % of control where 0% means no effect; nearly all actives have a fitted effect of over 60% in size
#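 Stable NPC1-promoter luciferase Huh7 line; cpd (DMSO) 24 h, 37 °C, 5% CO2; Amplite luciferase reagent 10 min RT; luminescence readout. qHTS format.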
# Rab9 prom act = activates the Rab9 promoter. Huh7 Rab9 promoter-luciferase reporter, luminescence, 24 h. Potency, µM (top dose mostly 9.22 µM), without a hit: at the highest dose activation, negative = inhibition, actives largely listed as activators. 320,000 compounds, 2.8% hits; note: % of control where 0% means no effect; nearly all actives have a fitted effect of over 60% in size
#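 Steps: seed 1500 Huh7 Rab9-luc cells per well, rest 2 h at 37 °C; add compound in DMSO; incubate 24 h; add luciferase reagent, 10 min ambient; read luminescence.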
# SMN2 splice enh = SMN2 splice variant enhancement; 210,000 compounds, 2.8% hits; HEK293 SMN2-luciferase splicing reporter, luminescence, 30-36 h; Potency, µM (top dose mostly 46.1 µM), for the others: top-dose activity change, positive = activation, actives largely listed as activators; AID 1458; note: % of control where 0% means no effect; nearly all actives have a fitted effect of over 55% in size
#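 HEK293 cells carry an SMN2 minigene-luciferase reporter in which exon 7 inclusion puts luciferase in frame. Cells were seeded at 2000 cells/well, attached for 10-12 hours, then exposed to compounds for 30-36 hours at 37C before ONE-Glo luminescence.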
# uPA generation = inhibitors of cell surface uPA generation; Potency, µM (top dose mostly 38.3 µM), without a hit: at the highest dose activity change, negative = inhibition, usual class: inhibitors; 330,000 compounds, 0.31% hits; cell surface uPA generation assay, qHTS; active = well fitted inhibition curve with a large enough effect; inconclusive = small, poorly fitted or top-dose-only effect; inactive = no such curve, though single readings can be large or run the other way; tested in mouse RAW 264.7 cells; note: % is set by controls: 0 for no effect and ±100 for the full control effect; nearly all actives have a fitted effect of over 55% in size
# FLuc modulator = inhibits or activates purified firefly luciferase, miR-21 counter-screen; P08659; purified FLuc, Km substrates, luminescence inhibition; Potency, µM (highest dose often 57.5 µM), for the others: at the highest dose activity change, negative = inhibition, usual class: inhibitors; 360,000 compounds, 6.9% hits;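 note: plate controls were vehicle for no effect and reference inhibitor for full effect; nearly all actives have a fitted effect of over 55% in size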
# Target sequence (P08659 whole entry, looked up): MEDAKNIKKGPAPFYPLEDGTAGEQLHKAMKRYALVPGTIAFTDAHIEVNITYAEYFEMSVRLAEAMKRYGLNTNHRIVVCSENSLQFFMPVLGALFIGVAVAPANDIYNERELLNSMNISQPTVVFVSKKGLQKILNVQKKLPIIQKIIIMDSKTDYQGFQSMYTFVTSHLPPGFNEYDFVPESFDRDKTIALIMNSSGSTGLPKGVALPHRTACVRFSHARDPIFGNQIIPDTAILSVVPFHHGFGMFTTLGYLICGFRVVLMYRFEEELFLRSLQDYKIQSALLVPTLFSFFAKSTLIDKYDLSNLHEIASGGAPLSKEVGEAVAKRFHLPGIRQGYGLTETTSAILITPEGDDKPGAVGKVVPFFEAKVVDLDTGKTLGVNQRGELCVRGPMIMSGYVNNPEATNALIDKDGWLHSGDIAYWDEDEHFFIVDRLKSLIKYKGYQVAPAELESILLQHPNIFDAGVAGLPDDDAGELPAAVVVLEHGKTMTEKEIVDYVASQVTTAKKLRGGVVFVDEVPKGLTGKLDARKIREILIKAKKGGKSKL
#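 Biochemical qHTS of compounds, final roughly 60 µM downward over six points, against 10 nM purified firefly luciferase using Km concentrations of substrates (10 uM D-luciferin, 10 uM ATP) in Tris acetate pH 7.5 buffer; luminescence output.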
# ELG1 genotox = inducers of genotoxicity in HEK293T ELG1-luciferase cells. HEK293T ELG1-luciferase reporter, luminescence, 16 h. Potency, µM (top dose mostly 46 µM), for inactives: at the highest dose activity change, positive = activation, usual class: activators. 330,000 compounds, 1.3% hits. AID 504466; note: % of control where 0% means no effect; nearly all actives have a fitted effect of over 60% in size
#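 DMSO vehicle served as control against compound-treated ELG1-luciferase HEK293T cells; exposure lasted 16 hr at 37 °C and 5% CO2, followed by ONE-Glo luminescence detection after 30 min.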
# Numbers without * were called inactive; ? = inconclusive; / = no result given; [ ] = another dose, or the depositor's remark. Unless noted, calls come from the whole dose curve; as a rule, active = well fitted curve in the direction sought with a large enough effect; inconclusive = small, poorly fitted or top-dose-only effect, or another doubt; inactive = no such curve, though single readings can be large; an effect the other way counts as inactive or inconclusive. Potency is the fitted concentration of half-maximal effect.
SMILES,NPC1 promoter act,Rab9 prom act,SMN2 splice enh,uPA generation,FLuc modulator,ELG1 genotox
O=C(COc1ccc2c(c1)CCC2)N1CCc2ccccc21,2.8µM*,1.1µM*,?,-5%,5.4µM*,12µM*
O=C(Nc1nc2cc3c(cc2s1)OCO3)C1CC1,?,28%,/,-4%,?,9%
CCOC(=O)N1CCc2c(sc(NC(=O)C3=COCCO3)c2C(N)=O)C1,-3%,9%,/,-6%,11µM*,1%
CC(C)N1CC(O)=C(c2nc3ccccc3[nH]2)C1=N,16%,?,9%,-18%,19µM*,?
Cc1nn(-c2ccc(Cl)c(Cl)c2)c(=O)c2ccccc12,26%,19%,-4%,-3%,-19%,4%
Cc1ccc(-n2ncc3c(N4CCCC(C)C4)ncnc32)c(C)c1 (centres undefined),3.2µM*,2µM*,/,?,7.6µM*,?
CCOC(=O)C1CCCN(C(=O)CCC(=O)Nc2ccc3nc(N4CCOCC4)cc(C)c3c2)C1 (centres undefined),?,?,/,5%,17µM*,?
Cc1ccc(OCc2ccc(C(=O)Nc3nccs3)o2)cc1,26%,16%,10%,-1%,17µM*,3%
C[C@H](N=C(NC#N)Nc1ccncc1)C(C)(C)C,/,/,-2%[20.6 µM],/,/,/
C/C(=N\Nc1cccc(C(=O)O)c1)c1ccc(Cl)s1,3.2µM*,2.8µM*,/,-1%,11µM*,?
CCOc1ccc(C(=O)c2cn(Cc3ccc(Cl)cc3)c3cc(OC)c(OC)cc3c2=O)cc1,/,/,5%,/,2%,/
COC(=O)c1sc(Nc2ccccc2)nc1C,?,?,24%,-6%,19µM*,?
CC(=O)c1ccc(NC(=O)c2ccn[nH]2)cc1,2µM*,3.5µM*,11µM*,-9%,9.5µM*,10µM*
COc1cccc(OCc2cc(C(=O)N(C)Cc3nc(C)cs3)no2)c1,3.2µM*,2.2µM*,/,-2%,12µM*,12µM*
c1ccc(-c2cc(-c3nc4ccccc4[nH]3)c3ccccc3n2)cc1,1%,-1%,-100%,0%,?,-17%
COc1ccccc1N1CCN(/N=C/c2cccc(OC)c2O)CC1,?,?,25µM*,-4%,7.6µM*,?
O=C(CCC1N=C2c3ccccc3N=C(SCc3cccc(F)c3)N2C1=O)NCc1ccc(F)cc1 (centres undefined),/,/,/,/,-6%,/
O=C(NC1(C(F)(F)F)C(=O)Nc2c1c(=O)[nH]c(=O)n2-c1ccc(F)cc1)c1ccccc1 (centres undefined),/,/,0%,/,3%,/
COc1cc(NC(=O)c2ccc3c(c2)OCO3)ccc1NC(=O)C(C)C,18%,4%,-19%,2%,15µM*,9%
Cc1ccc2nc(N/N=C/c3ccccc3C#N)nc(-c3ccccc3)c2c1,1%,7%,-8%,0%,11µM*,-6%
CCN(CC(=O)NCc1ccc(F)cc1)C(=O)/C=C/c1ccc(OC)c(S(=O)(=O)NC(C)C)c1,-24%,-20%,/,-13%,-4%,?
COc1cc(OC)cc(-c2nc(-c3ccc(Br)cc3)no2)c1,27%,?,5%,11%,13µM*,5%
COc1ccc(-c2ccc(=O)n(CC(=O)Nc3cc(OC)ccc3OC)n2)cc1,/,/,/,/,-5%,/
Cc1ccc(Cc2nc(-c3ccccn3)no2)cc1,1.8µM*,3.2µM*,13µM*,1%,11µM*,?
Cc1ccc(-c2nc3cc(C)ccc3o2)cc1,?,0.63µM*,11µM*,-5%,0.17µM*,0.52µM*
SMILES,NPC1 promoter act,Rab9 prom act,SMN2 splice enh,uPA generation,FLuc modulator,ELG1 genotox
CCC(=O)C1=C(c2ccc(F)cc2)N(C(=O)CC)n2c(nnc2C2CCCCC2)S1,/,/,/,/,-2%,/
N#C/C(=C\c1cccs1)C(=O)c1ccccc1Cl,2%,-6%,/,?,21µM*,-10%
Cc1ccn2c(C(=O)N/N=C/c3ccc(CNC(=O)C(=O)Nc4ccc(C)c(C)c4)o3)c(C)nc2c1,1%,-1%,28%,/,6.7µM*,0%
COc1ccc(OC)c(-c2csc(N(C)C(=O)c3ccco3)n2)c1,-8%,3%,/,12%,?,6%
CCC(C)NC(=O)CNC(=O)c1nn(-c2ccc(OC)cc2OC)c(=O)c2ccccc12 (centres undefined),4%,3%,/,2%,-5%,-3%
Cc1ccc(-n2nc(CO)c(C(=O)NCc3cccs3)n2)cc1,/,/,-21%,/,-7%,/
COc1ccc2nc(NC(=O)CCNC(=O)c3ccco3)sc2c1,3.2µM*,3.2µM*,/,9%,12µM*,?
Cc1ccc(C(C(=O)NC2CCCCC2)N(Cc2cccnc2)C(=O)C2COc3ccccc3O2)o1 (centres undefined),?,1.3µM*,17%,6%,9%,-6%
CCOC(=O)c1cc(C(=O)Nc2sc3c(c2C#N)CCCC3)nn1C,2%,?,/,4%,4.8µM*,7%
Cc1ccc(NC(=O)c2cc(S(=O)(=O)N3CCCCC3)c[nH]2)cc1C,-1%,0%,/,4%,2%,-1%
CCOc1ccc(/C=C/C(=O)c2c(O)c3ccccc3oc2=O)cc1,-1%,15%,-23%,-4%,11µM*,1%
COc1ccccc1C(=O)Nc1cc2c(cc1C(=O)O)OCCCO2,-3%,-3%,/,-4%,-14%,4%
Cc1ccc2nc(NC(=O)CCn3cccc3)sc2c1,23%,?,?,?,-17%,15%
COc1ccc(S(=O)(=O)Cc2ccc(C(=O)N3CCN(c4cccc(C)c4)C(C)C3)o2)cc1 (centres undefined),-20%,-8%,-10%,5.6µM*,3%,-19%
Cc1cc(C(=O)CSc2nnc(-c3ccco3)o2)c(C)n1Cc1ccco1,0%,7%,-21%,3%,?,?
COc1cccc(NC(=O)Nc2cccc(C(=O)O)c2)c1,?,?,/,-4%,0.17µM*,-10%
Clc1ccc(OCc2nnc(-c3ccccc3Br)o2)cc1,10%,13%,2%,3%,?,7%
COc1ccc(/C=N/NC(=O)c2cc(C)n(-c3ccccc3)c2C)cc1OC,-20%,22%,17%,-11%,8.5µM*,7%
CCNC(=O)/C=C/c1ccccc1[N+](=O)[O-],-2%,-2%,9%,0%,0%,-4%
Cc1ccc(NC(=O)c2cccc(N3CCCS3(=O)=O)c2)cc1C,/,/,/,/,19µM*,/
CCCc1nnc(NC(=O)c2cc(=O)c3ccccc3o2)s1,/,/,3%,/,?,/
N/C(=N\OC(=O)c1cccc(Cl)c1)c1ccncc1,17%,23%,/,6%,19µM*,?
NNC(=O)c1ccc(CSc2nc3ccccc3s2)cc1,1%,16%,-3%,-2%,17µM*,7%
